From ChEMBL document CHEMBL3988442, “University of Dundee, Small-Polar-MMV Screening Library” (2021)
Out of some 48,000 compounds screened, about 13,000 (27%) showed an effect of 50% or more. The list shows a part of the results.

test system: Wolbachia pipientis; test: Anti-Wolbachia Cell-Based Screen; assay type: functional; parameters: scale not given: in the data most compounds retested in dose-response had high values; conditions: 5 µM

| SMILES | Percent Effect [%] |
| --- | --- |
| Cn1ccnc1CN1CCc2onc(COCC3CC3)c2C1.O=C(O)C(F)(F)F | 94.95 |
| O=C1C(NCc2nnc3n2CCCC3)CCN1c1ccccc1 (stereo not drawn) | 4.078 |
| CCO[C@H]1CO[C@@]2(CCCN(Cc3nc(C)cs3)C2)C1.O=C(O)C(F)(F)F | -3.246 |
| O=C1CN(CC2CC2)Cc2nc(NCc3ccccc3)sc21 | 59.83 |
| Nc1nc2nc(C3CCN(C(=O)c4cscn4)C3)ccc2s1 (stereo not drawn) | 104 |
| CSCc1ccc(CNCCCN2CCOCC2)o1 | 3.399 |
| CS(=O)(=O)Cc1ccc(C(=O)NCC2Cc3ccccc3O2)cc1 (stereo not drawn) | -4.65 |
| COc1ccc(Br)cc1CCC(=O)N1CCCC(O)C1 (stereo not drawn) | -4.291 |
| CN(Cc1ncc[nH]1)c1nc(-c2ccccn2)nc2c1CCNCC2 | -0.01551 |
| CCCc1cc(N2CCC(NC3CCS(=O)(=O)C3)CC2)nc(C)n1 (stereo not drawn) | -13.12 |
| CN1CCC2(C=C(C(=O)N3CCCC3)c3ccccc32)CC1.O=C(O)C(F)(F)F | -7.584 |
| Cc1nc2c(c(NCC(O)c3ccccc3Cl)n1)CCNCC2 (stereo not drawn) | -5.653 |
| COCCc1noc(Cn2ccc3ncccc3c2=O)n1 | -12.09 |
| CN1CCC(c2cccc(NCc3nccn3C)n2)CC1 | 108.8 |
| Cc1c(I)cccc1C(=O)NCc1ncc[nH]1 | -7.865 |
| O=C1CN(C(=O)C2CCOC2)CCN1Cc1ccc(Cl)cc1 (stereo not drawn) | -11.12 |
| Cc1nc(CN2CCN(c3ccc4nncn4n3)C(C)C2)oc1C (stereo not drawn) | 98.31 |
| O=S(=O)(Nc1ccc2c(c1)OCCO2)N1CCCCC1 | 85.12 |
| Cc1csc2c(N3CCC(NCCCc4ccncc4)CC3)ncnc12 | -7.721 |
| CC1(C)CCC(C(=O)N2CCCO2)c2ccccc21 (stereo not drawn) | 6.18 |
| Cc1c(CN2C[C@H](O)[C@@H](N3CCOCC3)C2)[nH]c2ccc(F)cc12 | 90.42 |
| COc1ccc(CN2CC[C@H]3CO[C@H](CNC(=O)N(C)C)[C@H]3C2)cc1.O=C(O)C(F)(F)F | -1.403 |
| CN(C)S(=O)(=O)NCc1cccnc1Oc1ccccc1 | -16.22 |

| SMILES | Percent Effect [%] |
| --- | --- |
| Cc1nn(C)c2nc(NC(C)c3nnn[nH]3)sc12 (stereo not drawn) | 114.7 |
| COc1cccc(NC(=O)N(CCO)C2CCc3ccccc32)c1 (stereo not drawn) | -4.61 |
| CCS(=O)(=O)N1CCc2ccc(NC(=O)NC3CCCCC3)cc21 | 108.5 |
| CC(C)(C)Oc1ccc(C(=O)N2CCOCC2c2ncon2)cc1 (stereo not drawn) | 0.1698 |
| CCN1CCN(S(=O)(=O)c2cc(C)c(Cl)cc2Cl)CC1 | 18.7 |
| Cc1cnc(CNC(=O)N(Cc2ccccc2)CC(C)(C)O)s1 | -9.272 |
| COc1ccccc1CN1CC[C@H]2C[C@@H](C(=O)N3CCCC3)O[C@H]2C1.O=C(O)C(F)(F)F | 2.639 |
| COc1ccc(C(N)=O)cc1NCc1noc(-c2ccsc2)n1 | 0.901 |
| Cc1ccsc1C(=O)N1CCCn2nnc(Cn3cccn3)c2C1 | -8.648 |
| COc1ccc2c(c1)OCC(Cc1cc(C(=O)N3CCCC3)ccn1)C2 (stereo not drawn) | 87.9 |
| O=C(N1CCOCC1)N1CC[C@H]2[C@@H]1CCC(=O)N2c1ccccc1 | -0.9647 |
| CC(C)(C)c1ncc2c(n1)CN(C(=O)c1ccc(-c3nc[nH]n3)cc1)C2 | -2.467 |
| Nc1cccc(C2CN(C(=O)CN3CCOCC3)CCO2)n1 (stereo not drawn) | 104.8 |
| CNC(=O)c1nc2c(s1)CCN(C(=O)c1ccccc1)CC2 | -10.92 |
| O=C(NCC1(O)CCOCC1)c1ccc(F)cc1 | 96.45 |
| CN1CCC(C2CCN(Cc3cccc(-n4cccn4)c3)CC2)C1 (stereo not drawn) | -5.048 |
| Cc1ccccc1C1CCN(C(=O)CCNS(C)(=O)=O)C1 (stereo not drawn) | -0.3491 |
| Cc1ncnc(N2CCN(C(=O)C3CC4(CCNCC4)CN3)CC2)c1C (stereo not drawn) | -0.6445 |
| CCN1C[C@@H]2CN(C(=O)c3cccn3C)C[C@@H]2C1=O | -32.3 |
| CCc1cc(CNC(=O)C2CCC(=O)N(Cc3ccccc3F)C2)on1 (stereo not drawn) | -10.8 |
| Cc1cncc(C2CCCN(C(=O)c3cn(C)nc3C)C2)n1 (stereo not drawn) | 117.2 |
| Nc1ncc(C(=O)N2CCCC(N)CC2)c(-c2ccccc2)n1 (stereo not drawn) | -5.532 |
| Cc1cc(C)n(CC2CCCN2Cc2ccc(F)cc2C#N)n1 (stereo not drawn) | -16.28 |

| SMILES | Percent Effect [%] |
| --- | --- |
| CN1C[C@@H]2CN(C(=O)C3CCOC3)C[C@@H]2C1=O (stereo partly drawn) | 0.8988 |
| Cc1csc(CN(C)C(=O)c2cccc(CCC(C)(C)O)c2)n1 | -10.56 |
| CN(CCCc1ccccc1)C(=O)CCc1nc(-c2nnc[nH]2)no1 | -15.35 |
| O=C(c1cc(C2CC2)on1)N1CCC(Oc2ncccc2Cl)CC1 | 9.581 |
| Cc1cccc(N2CC[C@H]3CO[C@H](CN(C)Cc4ccco4)[C@H]3C2)n1 | 108.5 |
| CCN1CCN(C[C@@H]2CN(c3ncccc3F)C[C@@H]2CO)CC1 | 10.53 |
| COCCN1CCN(c2nc(C3CCCC3)nc3c2cnn3C)CC1 | 8.561 |
| CCSCCC(=O)NCc1cc2n(n1)CCN(C(=O)N(C)C)C2 | -0.2016 |
| COc1cc(CNC(=O)N2CCCC2c2cc(C)no2)ccn1 (stereo not drawn) | -13.9 |
| COc1cc(N2C[C@@H]3COC[C@]3(C(=O)NCc3ccccn3)C2)ncn1 | -14.4 |
| CCN(CC)C(=O)c1ccc(Cl)c(NC(=O)c2cc[nH]n2)c1 | 48.61 |
| CCN(Cc1ncc(C(C)(C)C)o1)Cc1ccccc1C | -27.71 |
| Cc1ccc(C(=O)N2CCOc3nc(C)ccc32)c(F)c1 | -2.508 |
| Cc1[nH]n(-c2ccccc2)c2nnc(N)c1-2 | -6.219 |
| Cc1ccc(NC(=O)CN[C@H](C(N)=O)C(C)C)cc1F | -36.68 |
| COCCCN(Cc1cnc(C2CCCCC2)nc1)C1CCN(C)CC1 | 105.2 |
| COCc1ccc(C(=O)N2CCN(CC3CC3)[C@@H]3CS(=O)(=O)C[C@@H]32)o1 | -14.33 |
| Cc1n[nH]c(C2CN(Cc3csc(C4CCCC4)n3)CCO2)n1 (stereo not drawn) | 6.822 |
| CNCC(=O)N1CCC(c2ccnc(Nc3ccc(C)cn3)n2)C1.Cl (stereo not drawn) | -6.427 |
| N#CCCN(Cc1cccnc1)C(=O)c1ccc(OCC2CC2)cc1 | -3.781 |
| CCCC1CN(CCOC)C(=O)c2cccnc2O1 (stereo not drawn) | 110.6 |
| CC(C)(C)c1nnc(CNc2cc(F)ccc2OCC2CCCO2)o1 (stereo not drawn) | 0.05226 |
